Calb FLC = affects C. albicans growth with fluconazole. C. albicans CaCi-2 (fluconazole-resistant clinical isolate) + fluconazole, Alamar Blue growth, 48 h. growth inhibition, % (test concentration not listed). AID 1979. 300,000 compounds, 0.57% hits;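 active = growth inhibition above about 58% in most replicates, limit read from the data, passing the limit was not always enough; inconclusive = exactly half the replicates above a set limit; inactive = most replicates below a set limit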;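 also: all wells also contain fluconazole at 8 µg/ml as a sub-toxic cotreatment; 0% = median of DMSO wells and 100% = median of geldanamycin control wells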
SKKanGAS inh = blocks kanamycin growth of S. pyogenes SKKanGAS strain | BacTiter-Glo, 6 h | inhibition, % at 7.5 µM | 300,000 compounds, 1.3% hits | AID 1662;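 active = mean replicate score, as percent of positive control median, at least 50; inconclusive = mean below 50 but one replicate at or above 50; inactive = mean and every replicate below 50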;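 also: strain carries kanamycin resistance gene driven by streptokinase promoter and grows in 40 µg/ml kanamycin; loss of luminescence reflects streptokinase promoter inhibition or plain growth inhibition; 0% = median of DMSO wells and 100% = positive control at its reference dose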
PolyA inh = yeast polyadenylation inhibition | S. cerevisiae SKY197-pL101 polyadenylation reporter, beta-gal luminescence; efflux-impaired pdr1/pdr3 knockout yeast; score 100 = 6 SD above DMSO | activity score, % at 12 µM | 300,000 compounds, 0.02% hits | AID 1875;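 active = lowest replicate activity score at least 50, where 100 means six control SD above control mean; inconclusive = lowest score under 50 but half or more replicates reach 50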;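 also: yeast exposed to compound for 9 h at 30 °C; higher score means more reporter readthrough which indicates perturbed polyadenylation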
CR mimetic SO = yeast age-related superoxide inhibition as caloric restriction mimetic. S. cerevisiae aged cells, superoxide DHE fluorescence; hits give low values. superoxide response (% of plate mean), % at 10 µM. 330,000 compounds, 0.18% hits;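 active = superoxide response under a set limit, about three screen SD below normal, cut at about 65% in these data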;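 also: yeast aged for seven days with compound at 30 °C before DHE staining; 100% = average MFI of all compound-treated wells on the plate with controls excluded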
Platelet DG rel = platelet dense granule release activity; human platelet-rich plasma, SFLLRN dense granule ATP release, luminescence; inhibition, %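 (compounds screened at 7.5 µM in platelet-rich plasma)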; 300,000 compounds, 0.22% hits;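 active = mean replicate score, as percent of positive control, at or above 50; inconclusive = mean below 50 but at least one replicate at or above 50; inactive = mean and every replicate below 50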
Numbers without * were called inactive. A selection: hits, their analogues and other compounds. The true share with any hit is near 2%.

CC(=O)c1cccc(NC(=S)N2CCN(c3ccccn3)CC2)c1 was read as Calb FLC 7, SKKanGAS inh 4, PolyA inh 12, CR mimetic SO 107 and Platelet DG rel -1.
`CCCCn1c(N)c(N(Cc2ccccc2OC)C(=O)C(C)Oc2ccc(Cl)cc2)c(=O)[nH]c1=O` (stereo unspecified) gave Calb FLC -4, SKKanGAS inh 0, PolyA inh -8, CR mimetic SO 100 and Platelet DG rel 53*.
CSc1ncc(Cl)c(C(=O)Nc2ccc(NC(C)=O)cc2)n1 was read as Calb FLC -4, SKKanGAS inh 2, PolyA inh -19, CR mimetic SO 94 and Platelet DG rel 2.
COc1cc(OC)cc(C(=O)Nc2nnc(-c3cccnc3)o2)c1 was read as Calb FLC -8, SKKanGAS inh -2, PolyA inh -10, CR mimetic SO 98 and Platelet DG rel -17.
CCc1ccc(OCC(=O)NC(NC(=S)Nc2ccccc2C)C(Cl)(Cl)Cl)cc1 (stereo unspecified) was read as Calb FLC 4, SKKanGAS inh 18, PolyA inh inconclusive, CR mimetic SO 104 and Platelet DG rel -13.
For C/C(=N/Nc1ccc(C)cc1)C1(C)N(O)C(C)(C)C(c2ccco2)=[N+]1[O-] (stereo unspecified) the results were Calb FLC 112*, SKKanGAS inh -7, PolyA inh 26, CR mimetic SO 97 and Platelet DG rel 2.
CCCCNC(=O)c1onc(CSc2cc(C)cc(C)c2)c1C(=O)NCCCC was read as Calb FLC -9, SKKanGAS inh 20, PolyA inh 7, CR mimetic SO 91 and Platelet DG rel 1.
Cc1cc(C)n(-c2ccc(NC(=O)C3CCCCN3Cc3cccc4c3OCO4)cc2)n1 (stereo unspecified) was read as Calb FLC -6, SKKanGAS inh 2, PolyA inh -2 and Platelet DG rel -9.
Screening O=C(/C=C/c1ccccc1)NC(NC(=S)Nc1ccc(Cl)cc1)C(Cl)(Cl)Cl (stereo unspecified) returned Calb FLC -9, SKKanGAS inh 63*, PolyA inh -3, CR mimetic SO 100 and Platelet DG rel -1.
Screening CNC(=S)/N=C/NOCc1ccc(Cl)cc1Cl returned Calb FLC 93*, SKKanGAS inh -1, PolyA inh -16, CR mimetic SO 112 and Platelet DG rel -6.
C(=N\Nc1nncc2ccccc12)/c1ccccc1 was read as Calb FLC -16, SKKanGAS inh -11, PolyA inh -20, CR mimetic SO 101 and Platelet DG rel 9.
NC(=S)NNc1cccc(Cl)c1 was read as Calb FLC 85*, SKKanGAS inh 10, PolyA inh -44, CR mimetic SO 88 and Platelet DG rel -4.
Screening O=C(CSc1ccccn1)N/N=C/c1cc([N+](=O)[O-])ccc1O returned Calb FLC 34, SKKanGAS inh 115*, PolyA inh 7, CR mimetic SO 87 and Platelet DG rel -2.
CCOc1ccc(C(=O)NCC(=O)NNC(=O)c2ccco2)cc1OCC was read as CR mimetic SO 90.
Screening CCN1/C(=C/C(C)=C/c2sc3ccccc3[n+]2CC)Sc2ccccc21 returned Calb FLC 103*, SKKanGAS inh 100*, PolyA inh -51, CR mimetic SO 97 and Platelet DG rel 17.
CC(=O)N1CCN(c2ccccc2NC(=O)COc2ccccc2C)CC1 was read as Calb FLC inconclusive, SKKanGAS inh -1, PolyA inh -10, CR mimetic SO 119 and Platelet DG rel -6.
CCN(CC(=O)Nc1ccc2c(c1)OCCO2)C(=O)c1ccc(Cl)cc1Cl was read as Calb FLC 0, SKKanGAS inh -3, PolyA inh -7, CR mimetic SO 105 and Platelet DG rel 18.
For S=C1NCN(C2CCCCC2)CN1c1ccccc1 the results were Calb FLC -9, SKKanGAS inh 0, PolyA inh -12, CR mimetic SO 97 and Platelet DG rel -2.
Cc1cc(C)c2ccc(NN)nc2c1O was read as Calb FLC 58, SKKanGAS inh 68*, PolyA inh 2, CR mimetic SO 98 and Platelet DG rel -1.
`Cc1nn2c(N3CCN(C(=O)c4ccco4)CC3)cc(C(C)(C)C)nc2c1-c1ccccc1` gave Calb FLC 2, SKKanGAS inh 62*, PolyA inh -1, CR mimetic SO 107 and Platelet DG rel 2.
CC(/C=C/c1ccc2c(c1)OCO2)=N/NC(=O)c1ccncc1 was read as Calb FLC -6, SKKanGAS inh -5, PolyA inh 14, CR mimetic SO 93 and Platelet DG rel -11.
